In the library only some 10% were active in any assay of this set; here they are far more common.
IMPase cell inh: cell-permeable inhibitors of inositol monophosphatase (IMPase); CHO-M1 cells, IP1 accumulation, HTRF TR-FRET ratio; inhibition (IP1 accumulation), % at 46.1 µM; 120,000 tested, under 10 active; active means well fitted curve in the direction sought with a large enough effect in the signal ratio, not every such curve was filed as active; inconclusive means small, poorly fitted or top-dose-only effect, or a change in a side signal; inactive means no such curve, though single readings can be large or run the other way; the % refers to the signal ratio;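 further: cells stimulated with carbachol in lithium chloride buffer; plate controls were DMSO basal wells for no effect and reference inhibitor wells for full effect; higher means more IMPase inhibition seen as more IP1 and lower FRET ratio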
Target sequence (P97697 whole entry, looked up): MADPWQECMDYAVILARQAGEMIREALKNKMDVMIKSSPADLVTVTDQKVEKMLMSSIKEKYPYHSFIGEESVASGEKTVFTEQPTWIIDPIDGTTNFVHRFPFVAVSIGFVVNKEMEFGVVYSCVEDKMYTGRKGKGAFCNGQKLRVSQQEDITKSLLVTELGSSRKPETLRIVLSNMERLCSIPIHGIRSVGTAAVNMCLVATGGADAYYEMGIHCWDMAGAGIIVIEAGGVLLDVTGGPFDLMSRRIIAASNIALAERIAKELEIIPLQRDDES
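Measured: the HTRF emission ratio (665/620 nm) plus the 620 nm donor channel, each fitted to the Hill equation to give AC50. Cells were CHO-M1 given compounds up to 46 uM and a 30 min carbachol stimulation at 37C.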
PNC assembly inh: blocks assembly of the perinucleolar compartment. PC3M PTB-GFP, PNC prevalence imaging, 16 h; hits give low values. AID 2417. 3.1% of 140,000 active. activity change (PNC), negative = inhibition, % at 10 µM;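 active means readout at or below -70, meaning at least 70% loss of cells showing the perinucleolar compartment, a nuclear body marking cancer cells; inconclusive means readout between -30 and a set limit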;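 further: plate controls were DMSO wells for no effect and camptothecin positive control wells for full effect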
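Compounds are pinned in duplicate onto adhered PC3M cells stably expressing GFP-tagged PTB and incubated 16 h at 37 C. Cells are then fixed, nuclei stained with Hoechst, and PNC-positive cells counted.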
LMNA splice mod: changes lamin A minigene splicing in HeLa cells; HeLa LMNA splicing GFP/RFP minigene ratio, 48 h; Potency, µM (series often up to 46.1 µM), for inactives: at the highest dose ratio change, negative = inhibition, usual class: inhibitors; 0.01% of 200,000 active; AID 1487; active means well fitted inhibition curve with a large enough effect in the signal ratio, with a control signal flat, not every such curve was filed as active; inconclusive means small, poorly fitted or top-dose-only effect, or effect the other way, or a change in a side signal; the % refers to the signal ratio; further: potency means the concentration at half of the fitted maximal effect
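Read-out is the ratio of GFP to DsRed2 object intensity, acquired by 488 nm laser-scanning cytometry on HeLa lamin A-EGFP minigene reporter cells. Compound incubation 48 hrs at 37 °C in Opti-MEM with 2% FBS; DMSO 0.5% final.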
ALDH1A1 block: blocks purified human ALDH1A1 activity; 7.3% of 220,000 active; AID 1030; Potency, µM (highest dose often 75.3 µM), for inactives: at the highest dose activity, negative = inhibition, usual class: inhibitors; P00352; Purified ALDH1A1, NADH fluorescence, propionaldehyde substrate;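 further: potency means the concentration at half of the fitted maximal effect; plate controls were no enzyme wells and a reference inhibitor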
Target sequence (P00352 whole entry, looked up): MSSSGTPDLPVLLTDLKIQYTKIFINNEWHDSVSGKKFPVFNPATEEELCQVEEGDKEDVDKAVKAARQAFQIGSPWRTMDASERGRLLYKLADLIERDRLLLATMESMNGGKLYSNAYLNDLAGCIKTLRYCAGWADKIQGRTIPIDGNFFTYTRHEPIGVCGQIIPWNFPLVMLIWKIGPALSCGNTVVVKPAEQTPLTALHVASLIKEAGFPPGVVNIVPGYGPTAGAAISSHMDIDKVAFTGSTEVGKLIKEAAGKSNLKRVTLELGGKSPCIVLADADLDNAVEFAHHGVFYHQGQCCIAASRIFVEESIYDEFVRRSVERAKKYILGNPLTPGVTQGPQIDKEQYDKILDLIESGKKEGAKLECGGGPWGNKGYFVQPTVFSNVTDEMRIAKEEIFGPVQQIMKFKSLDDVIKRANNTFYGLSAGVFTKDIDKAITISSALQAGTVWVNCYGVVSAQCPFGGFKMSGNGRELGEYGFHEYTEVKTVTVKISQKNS
HPGD block: HPGD (human) dehydrogenase inhibition | P15428 | purified HPGD, NADH fluorescence kinetic, PGE2 substrate | Potency, µM, for the others: top-dose activity change, negative = inhibition, hits mostly inhibitors | 4.3% of 150,000 active | AID 894; further: potency means the concentration at half of the fitted maximal effect
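20 nM HPGD preincubated 15 min at room temperature with compound in 50 mM Tris-HCl pH 8, 0.01% Tween 20. Started with 1 mM NAD+ and 30 uM prostaglandin E2; NADH fluorescence (360/450 nm) read 5 times over 30-s intervals, last minus first.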
Luc counter: Kinase-Glo luciferase inhibition (counter-screen). Q27757. Kinase-Glo luciferase, ATP luminescence, 8 min. Potency, µM (series often up to 38.3 µM), without a hit: at the top dose activity change, negative = inhibition, most hits filed as inhibitors. 0.28% of 200,000 active; active means well fitted inhibition curve with a large enough effect; inconclusive means small, poorly fitted or top-dose-only effect; further: potency means the concentration at half of the fitted maximal effect; nearly all actives have a fitted effect of over 60% in size
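Light output from Kinase-Glo luciferase with luciferin and 10 uM ATP in 50 mM imidazole pH 7.2, KCl, MgCl2, Tween 20, BSA; compound pin-delivered, 8-min ambient incubation, then luminescence read.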
* hit, by the source's call; ? = inconclusive; . = no result shown; [ ] = dose if it differs, or a comment. Unless noted, the call rests on the fitted dose curve; in most records, active means well fitted inhibition curve with a large enough effect (not every such curve was filed as active); inconclusive means small, poorly fitted or top-dose-only effect, or another doubt; inactive means no such curve, though single readings can be large or run the other way. Unless noted, on the % scale 0 is the no-effect control and ±100 the full control effect.

SMILES | IMPase cell inh | PNC assembly inh | LMNA splice mod | ALDH1A1 block | HPGD block | Luc counter
Cc1cccc(Oc2cc([N+](=O)[O-])cc3c2C(=O)Nc2ccccc2O3)c1 | . | -83* | ? | 0% | -11% | 1%
COc1ccc(Oc2ncc3nc(C)c(=O)n(C[C@H]4CCCO4)c3n2)cc1 | . | . | 0% | ? | . | .
N#CCCN(CCC#N)C(=O)COc1ccc(Cl)cc1Cl | -1 | 22 | 7% | -6% | 0% | -2%
Cc1cnc(C)c(N2CCN(Cc3nc(-c4cccc(F)c4F)oc3C)CC2)n1 | . | . | -1%[46 µM] | -6% | . | -2%
CCOCCCNC(=O)/C(C#N)=C/c1ccc(Cl)c([N+](=O)[O-])c1 | . | . | ? | 10µM* | . | -1%
COCCNc1oc(-c2ccc(C)cc2)nc1C#N | -1 | ? | -5% | ? | ? | -3%
CCCCC(=O)Nc1sc2c(c1-c1nc3ccccc3s1)CCN(C(C)=O)C2 | 6 | -28 | ? | 25µM* | -20% | 4%
COc1ccc(CCNC(=O)c2cnc3sc(N4CCCC4)nn3c2=O)cc1OC | . | . | 10%[46 µM] | . | . | .
CC(C)(C)NC(=O)c1ccc2nccnc2c1 | -4 | 1 | -6% | 0% | -12% | 3%
CC(C)c1cnc2c(c1SCC(=O)Nc1cccc([N+](=O)[O-])c1)c(=O)n(C)c(=O)n2C | . | . | -9%[46 µM] | . | . | .
Cc1ccc(C)c(NC(=O)c2cc(-c3ccccc3)nn2-c2ccccc2)c1 | 11 | ? | ? | ? | -13% | 1%
O=C(Nc1cccnc1)c1sc2cccc(F)c2c1Cl | . | . | ? | ? | . | 0%
CC1C(=O)N(C)C(=O)c2nc[nH]c21 (stereo not given) | . | . | -13% | -3% | -8% | -3%
O=C(O/N=C1\CCS(=O)(=O)c2sccc21)c1ccccc1 | 2 | ? | 10% | 13µM* | -16% | -28%
CCOC(=O)c1c(NC(=O)CSc2nncn2C)sc(C)c1C | 1 | -81* | 10% | -4% | -14% | 5%
O=Cc1ccc(N2CCCCC2)cc1 | . | . | 9%[46 µM] | 1.6µM* | . | -2%
C=CCSC1=N/C(=C\c2ccc3c(c2)OCO3)C(=O)S1 | -4 | -23 | 1% | -9% | -14% | 1%
CCOC(=O)CNC1CC(=O)N(c2cccc(Cl)c2)C1=O (stereo not given) | 1 | 1 | 6% | 18µM* | 0% | -2%
Cc1ccc(S(=O)(=O)N/N=C\c2cc([N+](=O)[O-])ccc2Cl)cc1 | 11 | 11 | ? | ? | -11% | 0%
Cc1ccc(C(=O)NC(=S)Nc2ccccc2C(F)(F)F)cc1 | ? | ? | ? | 13µM* | . | .
O=C(Nc1nc(=S)ss1)c1c(F)cccc1F | -6 | -27 | 4% | 22µM* | ? | 0%
Nn1c(=O)c2ccccc2n2c(SCc3ccccc3)nnc12 | -3 | ? | 13% | 14µM* | -11% | -2%
Cc1ccc2nc(SCC(=O)NCc3ccco3)c(C#N)cc2c1 | ? | -18 | 14% | -8% | 7.9µM* | -3%
CCOc1cccc(/C=N/NC(=S)Nc2ccccc2[N+](=O)[O-])c1O | . | . | ? | 2% | . | -1%
COc1cccc(CC2(CO)CCCN(Cc3ccc(-c4ccco4)cc3)C2)c1 (stereo not given) | . | . | . | 11µM* | . | .
SMILES | IMPase cell inh | PNC assembly inh | LMNA splice mod | ALDH1A1 block | HPGD block | Luc counter
CC(C)(C)Nc1oc(-c2ccccc2)nc1-c1cccc2ccccc12 | . | . | . | ? | -8% | 1%
O=C(Nc1ccc(N2CCOCC2)c(Cl)c1)c1ccccc1F | 10 | 1 | 4% | ? | 16µM* | 3%
COc1ccc(OC)c(C(=O)COC(=O)CNC(=O)C2CCCCC2)c1 | -2 | -2 | 2% | -5% | -16% | -4%
O=C(CSc1nnc(COc2ccccc2F)n1-c1ccccc1)NCc1ccco1 | 7 | ? | 0% | -9% | 20µM* | -3%
O=CN/C=C/c1cc(F)cc(F)c1F | . | . | . | -13% | -2% | 0%
O=C(Cc1cccs1)NCc1ccncc1 | -6 | ? | 5% | -8% | -14% | -1%
COC(=O)C/C=C/[C@@H](C)[C@H](OC)c1c(Br)ccc2c1OCO2 | . | . | . | 1% | -16% | 0%
O=C(CNc1ccccc1)c1ccc([N+](=O)[O-])cc1 | 14 | ? | -11% | 3.5µM* | ? | -2%
COc1cc(C(=O)NC(C)Cc2cccs2)cc(OC)c1OC (stereo not given) | . | . | -16%[46 µM] | 0% | . | 2%
CCN(CC)S(=O)(=O)c1ccc2c(c1)c(=O)c(C(=O)NCc1cccs1)cn2C | . | 17 | 6% | 11µM* | -12% | -1%
Cc1cccc2cc(C#N)c(SCC(=O)N3CC(=O)Nc4ccccc43)nc12 | 9 | -85* | ? | ? | -26% | -1%
COc1ccc(CNC(=O)CN2C(=O)c3cccnc3Oc3ccc(C)cc32)cc1 | . | . | 5%[46 µM] | . | . | .
COC(=O)C1=C(C(=O)c2ccccc2)C(c2ccccc2)n2nnnc2N1 (stereo not given) | . | . | -3%[46 µM] | 28µM* | . | -2%
Cc1cc(=O)[nH]c2nnc(SCc3ccccc3F)n12 | . | . | 6%[46 µM] | . | . | .
CC1(C)N=C(N)N=C(N)N1c1cccc(OCc2cccc([N+](=O)[O-])c2)c1 | . | . | . | 0%[13.5 µM] | -3% | 0%[7.66 µM]
Cc1sccc1C1C(C#N)=C(N)SC(N)=C1C#N | ? | 19 | 12% | 10µM* | -16% | -2%
N#Cc1cc2c([nH]c1=S)CCCCCC2 | -3 | -10 | 8% | 10µM* | 7.9µM* | 1%
CCOC(=O)Cn1c(=NC(=O)c2cc(-c3cccs3)nc3ccccc23)sc2cc(S(N)(=O)=O)ccc21 | . | -10 | 0% | ? | ? | -3%
S=c1[nH]nc(Cc2cccs2)n1-c1ccccc1Cl | . | . | . | ? | . | 2%
COc1ccc(Cl)cc1CSc1n[nH]c(C)n1 | 1 | ? | 12% | -5% | 16µM* | 17%
